In PubChem BioAssay (Tox21):
A number with no mark means an inactive call. Records with an inconclusive call do not appear. Entries that show only a call come without a potency. Activity calls are given as the source filed them. Unless noted, the call rests on the fitted dose curve; in most records, active means well fitted curve in the direction sought with a large enough effect in the repeat runs; inconclusive means weak or mixed curves; inactive means no such curve, though single readings can be large; an effect the other way counts as inactive or inconclusive.

What was measured:
[1] = qHTS RealTime-Glo MT Cell Viability Assay in HEK293 cells - 0 hour (AID 1224880); further: nearly all actives have a fitted effect of over 45% in size; further: potency means the concentration at half of the fitted maximal effect
Outline: (§1)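 Nonlytic bioluminescent viability monitoring. HEK293 at 600 cells/well with reagent; 5 h settle; compound transfer by pintool; plates held at 37 C and read at set time points.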

[2] = A CellTox Green Cytotoxicity Assay to monitor cytotoxicity in HEK293 cells - 32 hour (AID 1224881); further: nearly all actives have a fitted effect of over 40% in size
Outline: (§2)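 Cytotoxicity was tracked continuously in HEK293 cells by a DNA-binding dye excluded from viable cells. Compounds were transferred in DMSO 5 h after seeding; fluorescence was recorded at intervals up to 40 h.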

[3] = A CellTox Green Cytotoxicity Assay to monitor cytotoxicity in HepG2 cells - 0 hour (AID 1224882); further: nearly all actives have a fitted effect of over 35% in size
Outline: (§3)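 Real-time, homogeneous cytotoxicity readout: dead-cell DNA staining by CellTox Green in HepG2 monolayers, fluorescence measured at timed intervals up to 40 h of continuous compound exposure.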

[4] = A CellTox Green Cytotoxicity Assay to monitor cytotoxicity in HepG2 cells - 32 hour (AID 1224883); further: nearly all actives have a fitted effect of over 50% in size
Outline: as §3

[5] = A CellTox Green Cytotoxicity Assay to monitor cytotoxicity in HEK293 cells - 8 hour (AID 1224884); further: nearly all actives have a fitted effect of over 35% in size
Outline: as §2

[6] = qHTS RealTime-Glo MT Cell Viability Assay in HEK293 cells - 24 hour (AID 1224886); further: top concentration of the series differs between compounds; nearly all actives have a fitted effect of over 50% in size
Outline: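 Quantitative high-throughput screen of the Tox21 10K library in HEK293: cells and RealTime-Glo reagents plated together, compound added at 5 h, luminescence monitored through 40 h at 37 C.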

[7] = qHTS RealTime-Glo MT Cell Viability Assay in HepG2 cells - 0 hour (AID 1224889); further: nearly all actives have a fitted effect of over 50% in size; further: potency means the concentration at half of the fitted maximal effect
Outline: (§4)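 Compound treatment began 5 h after plating HepG2 cells (600/well) with NanoLuc luciferase and prosubstrate. Plates stayed at 37 C for 40 h; luminescence was captured at six time points, 0 h through 40 h.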

[8] = qHTS assay to identify small molecule antagonists of the estrogen receptor alpha (ER-alpha) signaling pathway using the BG1 cell line in the presence of 0.1 nM 17-beta-estradiol - cell viability counter screen (AID 1259241); further: nearly all actives have a fitted effect of over 40% in size
Outline: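 The cell line endogenously expresses full-length ER-alpha and carries four EREs driving luciferase. Cells are cultured 5 days hormone-free, treated 22 hr with compounds and 0.1 nM estradiol, then viability is read by fluorescence.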

[9] = qHTS assay to identify small molecule antagonists of the androgen receptor (AR) signaling pathway using the MDA cell line in the presence of 0.5 nM R1881 - cell viability counter screen (AID 1259242); further: nearly all actives have a fitted effect of over 45% in size
Outline: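 Cytotoxicity toward MDA-kb2 cells is measured by CellTiter-Fluor live-cell protease fluorescence after 16 hr compound exposure at 37C in the presence of 0.5 nM R1881 stimulator.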

[10] = molecular target: Androgen receptor (Homo sapiens) (UniProt P10275); test: qHTS assay to identify small molecule antagonists of the androgen receptor (AR) signaling pathway using the MDA cell line in the presence of 0.5 nM R1881 (AID 1259243); further: nearly all actives have a fitted effect of over 50% in size
Outline: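 Steps: seed MDA-kb2 cells, incubate 5 hr at 37C; pin-transfer compounds in DMSO; add R1881 to 0.5 nM final; incubate 16 hr; add ONE-Glo, wait 30 min at room temperature; read luminescence.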

[11] = qHTS assay to identify small molecule phospholipidosis (PLD) inducers (AID 1259344; active means well fitted curve in the direction sought with a large enough effect; an effect the other way counts as inactive or inconclusive)
Outline: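 HepG2 cells, 900/well, treated with compound plus LipidTOX Red for 24 h at 37 C; amiodarone positive and DMSO negative controls. Fixed with paraformaldehyde/Hoechst, then high-content imaging scored LipidTOX pit count and integrated intensity per well and per cell.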

[12] = qHTS assay to identify small molecule HDAC inhibitors (AID 1259364); further: top concentration of the series differs between compounds; nearly all actives have a fitted effect of over 45% in size
Outline: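 Homogeneous cell-based luminescent assay of endogenous class I/II HDAC activity; HCT-116 cells, 2 h compound exposure, 30 min HDAC-Glo development at RT.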

[13] = qHTS assay to identify small molecule HDAC inhibitors - cell viability counter screen (AID 1259365)
Outline: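 Viability readout: CellTiter-Glo luminescence. Wild-type HCT-116 cells, 2hr compound treatment following overnight attachment at 37 C.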

[14] = qHTS assay to identify small molecule agonists of the sonic hedgehog signaling (Shh) pathway - cell viability counter screen (AID 1259366); further: nearly all actives have a fitted effect of over 50% in size
Outline: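 Viability measured fluorometrically (CellTiter-Fluor, 1hr, 37C) in 3T3 Gli1-Luc reporter cells after 23hr compound exposure within a 24hr incubation at 37C/5% CO2.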

[15] = qHTS assay to identify small molecule antagonists of the sonic hedgehog signaling (Shh) pathway - cell viability counter screen (AID 1259367); further: nearly all actives have a fitted effect of over 55% in size
Outline: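 NIH/3T3-derived Gli1-Luc reporter cells, 2,000/well, plated 4 hr before compound addition, then stimulated with conditioned medium for 24 hr at 37C. Viability measured in the same wells by CellTiter-Fluor fluorescence, reagent added at 23 hr for 1 hr.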

[16] = qHTS RealTime-Glo MT Cell Viability Assay in HepG2 cells - 16 hour (AID 1224885); further: nearly all actives have a fitted effect of over 50% in size
Outline: as §4

[17] = qHTS RealTime-Glo MT Cell Viability Assay in HEK293 cells - 8 hour (AID 1224887)
Outline: as §1

[18] = A CellTox Green Cytotoxicity Assay to monitor cytotoxicity in HEK293 cells - 16 hour (AID 1224888); further: nearly all actives have a fitted effect of over 35% in size
Outline: as §2

[19] = A CellTox Green Cytotoxicity Assay to monitor cytotoxicity in HepG2 cells - 8 hour (AID 1224890); further: nearly all actives have a fitted effect of over 45% in size
Outline: as §3

[20] = molecular target: Estrogen receptor (Homo sapiens) (UniProt P03372); test: qHTS assay to identify small molecule antagonists of the estrogen receptor alpha (ER-alpha) signaling pathway using the BG1 cell line in the presence of 0.1 nM 17-beta-estradiol (AID 1259244); further: nearly all actives have a fitted effect of over 50% in size; further: potency means the concentration at half of the fitted maximal effect
Outline: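 After 5 days in hormone-depleted medium (charcoal-stripped serum, no phenol red), VM7Luc4E2 cells were seeded, incubated 24 h, then co-treated with compound and 0.1 nM (final) estradiol for 22 h before luminescence detection.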

Chain of Estrogen receptor (Homo sapiens) (P03372 whole entry, looked up): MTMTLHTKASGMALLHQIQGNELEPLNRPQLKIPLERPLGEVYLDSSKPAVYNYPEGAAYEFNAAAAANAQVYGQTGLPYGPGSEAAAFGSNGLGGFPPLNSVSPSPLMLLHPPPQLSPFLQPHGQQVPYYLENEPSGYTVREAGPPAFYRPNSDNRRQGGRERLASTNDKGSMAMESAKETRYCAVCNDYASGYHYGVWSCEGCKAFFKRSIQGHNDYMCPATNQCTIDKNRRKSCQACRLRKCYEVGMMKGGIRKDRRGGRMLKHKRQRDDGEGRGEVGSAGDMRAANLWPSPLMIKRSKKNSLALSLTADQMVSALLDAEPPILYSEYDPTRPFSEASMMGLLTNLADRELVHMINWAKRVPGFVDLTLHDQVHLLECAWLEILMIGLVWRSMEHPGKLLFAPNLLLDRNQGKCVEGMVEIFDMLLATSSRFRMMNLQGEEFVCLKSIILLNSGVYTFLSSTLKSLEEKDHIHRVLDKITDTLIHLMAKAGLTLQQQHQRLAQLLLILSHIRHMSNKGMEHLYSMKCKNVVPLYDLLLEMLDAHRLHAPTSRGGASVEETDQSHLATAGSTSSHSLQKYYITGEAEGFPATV
Chain of Androgen receptor (Homo sapiens) (P10275 whole entry, looked up): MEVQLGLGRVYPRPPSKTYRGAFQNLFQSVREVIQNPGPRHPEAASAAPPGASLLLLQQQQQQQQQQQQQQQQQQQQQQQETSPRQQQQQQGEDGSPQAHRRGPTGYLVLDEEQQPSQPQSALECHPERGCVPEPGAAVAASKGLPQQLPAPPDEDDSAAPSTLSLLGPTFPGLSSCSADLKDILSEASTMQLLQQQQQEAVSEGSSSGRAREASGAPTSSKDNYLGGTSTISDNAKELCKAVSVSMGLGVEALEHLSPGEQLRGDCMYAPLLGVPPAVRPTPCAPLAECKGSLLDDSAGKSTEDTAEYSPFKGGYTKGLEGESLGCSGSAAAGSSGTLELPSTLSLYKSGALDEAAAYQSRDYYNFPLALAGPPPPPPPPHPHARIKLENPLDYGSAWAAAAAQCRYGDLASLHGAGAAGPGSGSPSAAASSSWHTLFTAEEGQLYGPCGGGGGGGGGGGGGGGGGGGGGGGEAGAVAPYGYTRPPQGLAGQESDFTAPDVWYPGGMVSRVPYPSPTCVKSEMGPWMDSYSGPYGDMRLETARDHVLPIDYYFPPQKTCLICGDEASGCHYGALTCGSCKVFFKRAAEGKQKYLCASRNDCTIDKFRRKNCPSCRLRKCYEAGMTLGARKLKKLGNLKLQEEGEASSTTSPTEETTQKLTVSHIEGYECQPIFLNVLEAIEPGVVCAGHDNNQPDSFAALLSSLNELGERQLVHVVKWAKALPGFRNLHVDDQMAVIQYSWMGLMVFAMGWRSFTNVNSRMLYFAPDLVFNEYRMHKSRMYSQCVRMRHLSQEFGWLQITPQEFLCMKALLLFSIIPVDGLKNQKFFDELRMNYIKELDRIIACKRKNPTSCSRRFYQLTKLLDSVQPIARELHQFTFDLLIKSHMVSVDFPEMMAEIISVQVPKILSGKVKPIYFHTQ

SMILES | Potency [1] | Potency [2] | Potency [3] | Potency [4] | Potency [5] | Potency [6] | Potency [7] | Potency [8] | Potency [9] | Potency [10] | outcome [11] | Potency [12] | Potency [13] | Potency [14] | Potency [15] | Potency [16] | Potency [17] | Potency [18] | Potency [19] | Potency [20]
Cc1cc(O)c2c(O)c3c(O)cccc3cc2c1 | inactive | inactive | inactive | inactive | inactive | inactive | inactive | inactive | inactive | inactive | inactive | inactive | inactive | inactive | inactive | – | – | – | – | –
CCOC(=O)OCC | inactive | inactive | inactive | inactive | inactive | – | inactive | inactive | inactive | – | – | inactive | inactive | inactive | inactive | inactive | inactive | inactive | inactive | inactive
COCCOC(=O)C1=C(C)NC(C)=C(C(=O)OC/C=C/c2ccccc2)C1c1cccc([N+](=O)[O-])c1 (stereo unspecified) | 5.35 µM (active) | inactive | inactive | inactive | inactive | inactive | 6.74 µM (active) | inactive | inactive | – | inactive | inactive | inactive | – | inactive | – | – | inactive | inactive | –
CCCCC(CC)CNCC(CC)CCCC (stereo unspecified) | inactive | inactive | inactive | inactive | – | inactive | inactive | inactive | inactive | – | – | inactive | inactive | inactive | inactive | inactive | inactive | – | inactive | –
CCCCOC(=O)CCS | inactive | inactive | inactive | inactive | inactive | inactive | inactive | inactive | inactive | – | – | inactive | inactive | inactive | inactive | – | inactive | inactive | – | 27.3 µM (active)
N#C/C(=C1\SCC(c2ccccc2Cl)S1)n1ccnc1 (stereo unspecified) | inactive | inactive | inactive | inactive | – | – | inactive | inactive | inactive | – | inactive | inactive | inactive | inactive | inactive | inactive | – | – | inactive | –
CC(CCO)CCc1ccccc1 (stereo unspecified) | inactive | inactive | inactive | inactive | – | inactive | inactive | inactive | inactive | – | – | inactive | inactive | inactive | inactive | inactive | inactive | inactive | inactive | inactive
C[Si](NC1CCCCC1)(NC1CCCCC1)NC1CCCCC1 | inactive | inactive | inactive | inactive | inactive | – | inactive | inactive | inactive | – | – | inactive | inactive | inactive | inactive | inactive | inactive | inactive | inactive | inactive
